This passage reports Potency, max response and outcome results from PubChem BioAssay (NCATS).

Inconclusive results are not listed. A number with no mark means an inactive call. Activity calls are given as the source filed them. The call rests on the fitted dose curve; in most records, active means well fitted curve in the direction sought with a large enough effect; inconclusive means small, poorly fitted or top-dose-only effect, or another doubt; inactive means no such curve, though single readings can be large; an effect the other way counts as inactive or inconclusive.

One experiment relates to CRL-7250. The experiment in a line: Cytotoxic Profiling of Annotated Libraries Using Quantitative High-Throughput Screening (AID 1296008). Further: nearly all actives have a fitted effect of over 60% in size. Further: potency means the concentration at half of the fitted maximal effect. As to conditions: Five cell lines viability, CellTiter-Glo ATP luminescence, 48-72 h; max response: stronger effect = lower value. In short, it runs like this: (§1)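 Cytotoxicity was measured as CellTiter-Glo ATP luminescence, read after 10 min at room temperature. Compound treatment of the cells lasted 48 or 72 hr at 37 degrees Celsius in a qHTS format.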
Background: ATP-based viability assays read luminescence as a measure of living cells.

The test system of a further experiment is HEK293. The description is as above. To be noted: Five cell lines viability, CellTiter-Glo ATP luminescence, 48-72 h; max response: stronger effect = lower value. In short, it runs like this: as §1
The subject of experiment [1] is HaCat. Described as above. To be noted: Five cell lines viability, CellTiter-Glo ATP luminescence, 48-72 h; max response: stronger effect = lower value. A digest of the protocol:
as §1

Another experiment relates to KB-3-1. The experiment is described as above. To be noted: Five cell lines viability, CellTiter-Glo ATP luminescence, 48-72 h; max response: stronger effect = lower value. A digest of the protocol: as §1
In another experiment the test system is MCC-13. In words: qHTS assay to identify novel small-molecules to repurpose for Merkel cell carcinoma treatment (AID 1296009). Further: nearly all actives have a fitted effect of over 60% in size. Further: potency means the concentration at half of the fitted maximal effect. To be noted: MCC and control cell lines, CellTiter-Glo viability, 72 h; series mostly up to 46 µM. A digest of the protocol:
(§2)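 72 hr, 37 degree celsius; NPC 8-pt / MIPE 11-pt dose response; compound pinned in DMSO; CellTiter-Glo, 10 min RT, luminescence; normalized to no-cell and DMSO controls.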
For orientation: In qHTS, concentration-response curves come from the screen itself.

The test system of a further experiment is MKL-1. The experiment is described as above. To be noted: MCC and control cell lines, CellTiter-Glo viability, 72 h; series mostly up to 46 µM. In short, it runs like this: as §2
For another experiment, the system named is MKL-2. The description is as above. To be noted: MCC and control cell lines, CellTiter-Glo viability, 72 h; series mostly up to 46 µM. A digest of the protocol:
as §2

A further experiment relates to WaGa. The description is as above. To be noted: MCC and control cell lines, CellTiter-Glo viability, 72 h; series mostly up to 46 µM. A digest of the protocol: as §2
The subject of a further experiment is MCC-26. The experiment is described as above. As to conditions: MCC and control cell lines, CellTiter-Glo viability, 72 h; series mostly up to 46 µM. In short, it runs like this: as §2
Another experiment has as its system UISO. Described as above. To be noted: MCC and control cell lines, CellTiter-Glo viability, 72 h; series mostly up to 46 µM. In short, it runs like this:
as §2

The test system of experiment [2] is NIH3T3. The experiment in a line: Cytotoxic Profiling of Annotated Libraries Using Quantitative High-Throughput Screening (AID 1296008). Further: nearly all actives have a fitted effect of over 60% in size. Further: potency means the concentration at half of the fitted maximal effect. To be noted: Five cell lines viability, CellTiter-Glo ATP luminescence, 48-72 h; max response: stronger effect = lower value. In short, it runs like this:
as §1

Experiment [3] concerns HACAT. In words: qHTS assay to identify novel small-molecules to repurpose for Merkel cell carcinoma treatment (AID 1296009). Further: nearly all actives have a fitted effect of over 60% in size. Further: potency means the concentration at half of the fitted maximal effect. As to conditions: MCC and control cell lines, CellTiter-Glo viability, 72 h; at 44.8 µM (top of the series) unless noted. A digest of the protocol: as §2
In experiment [4] the test system is NIH3T3. The description is as above. To be noted: MCC and control cell lines, CellTiter-Glo viability, 72 h; at 44.8 µM (top of the series) unless noted. A digest of the protocol:
as §2

Another experiment relates to CASKI. In words: Primary qHTS to identify gynecologic anti-cancer compounds using libraries of approved drugs and bioactive compounds (AID 1345084). Further: nearly all actives have a fitted effect of over 55% in size. As to conditions: Gynecologic cancer cell panel viability, ATPlite luminescence, 48 h; series mostly up to 57.5 µM. In short, it runs like this: (§3)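 Five-concentration response, 48 h; readout is ATP-driven luciferase luminescence.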

Another experiment has as its system Es-2. The description is as above. As to conditions: Gynecologic cancer cell panel viability, ATPlite luminescence, 48 h; series mostly up to 57.5 µM. In short, it runs like this: as §3
Another experiment deals with HeLa. Described as above. As to conditions: Gynecologic cancer cell panel viability, ATPlite luminescence, 48 h; series mostly up to 57.5 µM. In short, it runs like this:
as §3

Another experiment relates to HEK293T. In words: qHTS assay to identify novel small-molecules to repurpose for Merkel cell carcinoma treatment (AID 1296009). Further: nearly all actives have a fitted effect of over 60% in size. Further: potency means the concentration at half of the fitted maximal effect. As to conditions: MCC and control cell lines, CellTiter-Glo viability, 72 h; series mostly up to 44.8 µM. A digest of the protocol:
as §2
On the % scale 0 is the no-effect control and ±100 the full control effect.

Turning to `CCOC(=O)N1CCN([N+]([O-])=NOc2ccc([N+](=O)[O-])cc2C#N)CC1`, the Potency with CRL-7250 was 5.26 µM (active); in the experiment with HEK293, 3.32 µM (active); with KB-3-1, 16.6 µM (active); in the experiment with MCC-13, 2.64 µM (active); in the experiment with MKL-1 it was 1.66 µM (active); with MKL-2 it was 1.18 µM (active). For the same compound, the Potency in the experiment on WaGa is 3.72 µM (active). Besides, the max response in the experiment with HaCat [1] was -20.9%.
On to `c1ccc(CNc2nc(NCc3ccccc3)c3ccccc3n2)cc1`, for which the max response with CRL-7250 was -7.33%. For the same compound, the Potency was 14.8 µM (active) with HEK293, 26.4 µM (active) with KB-3-1 and 18.7 µM (active) in the experiment with MKL-2. Further, the Potency entry in the experiment with MCC-13, in the experiment with MCC-26, with MKL-1, in the experiment with UISO and in the experiment with WaGa was “inactive” in each case.
Take `CCOC(=O)C1=C(C)NC(=S)NC1c1cccc(O)c1` (stereo not given): the max response in the experiment on CRL-7250 is -18.5%; with HaCat [1], -10%. Further, the Potency was 0.0132 µM (active) in the experiment on HEK293; 0.0469 µM (active) with KB-3-1; 1.48 µM (active) in the experiment on MCC-13; 0.148 µM (active) in the experiment with UISO; 0.0526 µM (active) in the experiment with WaGa. Also, the Potency entry in the experiment with MKL-2 was “inactive”.
As to `O=C(c1ccc(F)cc1)N1CCC[C@H](c2nc(-c3ccc(F)cc3)no2)C1`, the max response in the experiment on CRL-7250 is 3.37%; in the experiment on HEK293 it was -0.935%. Moreover, the compound was called inactive with HaCat [1], in the experiment with NIH3T3 [2], in the experiment on HACAT [3] and with NIH3T3 [4]. Moreover, the Potency entry in the experiment with MCC-13, with MCC-26, with MKL-1, in the experiment on MKL-2, with UISO and in the experiment with WaGa was “inactive” throughout.
For `C=C1C(=O)O[C@H]2[C@@H]1CCC(C)=CCC[C@@]1(C)O[C@@H]21`, the Potency is 11.8 µM (active) with CRL-7250; 4.18 µM (active) in the experiment with HEK293; 20.9 µM (active) in the experiment with HaCat [1]; 16.6 µM (active) in the experiment on MCC-13; 7.43 µM (active) in the experiment on MKL-1; 1.87 µM (active) in the experiment on MKL-2. The figures for the Potency in the experiment on UISO and in the experiment on WaGa were 14.8 µM (active) and 7.43 µM (active), respectively.
Take `Cn1cc(-c2cnn3c(N)c(Br)c([C@H]4CCCNC4)nc23)cn1`: the Potency with CRL-7250 is 20.9 µM (active); with HEK293, 0.418 µM (active); in the experiment on KB-3-1, 10.5 µM (active); in the experiment on NIH3T3 [2] it was 0.662 µM (active); in the experiment on MKL-2, 1.32 µM (active); in the experiment on WaGa, 1.32 µM (active). Moreover, the Potency entry with MCC-13 and in the experiment on MCC-26 was “inactive” each time.
Consider `N[C@H]1CN(c2c(F)cc3c(=O)c(C(=O)O)cn(C4C[C@@H]4F)c3c2Cl)CC12CC2` (stereo not given in full), for which the results for the max response in the experiment with CRL-7250, in the experiment on HEK293 and with KB-3-1 were -23.8%, -9.37% and -14.1%, respectively. The call in the experiment with NIH3T3 [2] and with NIH3T3 [4] was inactive. Further, the Potency entry in the experiment on MCC-13, with MCC-26, in the experiment on MKL-1, in the experiment with MKL-2, in the experiment on UISO and with WaGa was “inactive” each time. Further, the Potency result in the experiment with CASKI, in the experiment with Es-2 and in the experiment on HeLa was “inactive” each time.
As for `C=CC(=O)Nc1cccc(Nc2nc(NC3CCC(N(C)C)CC3)nc3c2ncn3C(C)C)c1` (stereo not given), the Potency in the experiment with CRL-7250 is 0.59 µM (active); in the experiment on HEK293, 1.32 µM (active); in the experiment on HaCat [1], 7.43 µM (active); in the experiment with NIH3T3 [2], 14.8 µM (active); in the experiment with MKL-1 it was 0.0074 µM (active); in the experiment on MKL-2, 0.0166 µM (active). Moreover, the Potency with UISO was 0.418 µM (active).
As to `CCN(CC)CCNC(=O)c1c(C)[nH]c(C=C2C(=O)Nc3ccc(F)cc32)c1C`, the Potency in the experiment on CRL-7250 is 0.34 µM (active); in the experiment on HEK293 it was 0.27 µM (active); in the experiment on KB-3-1, 2.15 µM (active); in the experiment with MCC-13, 42.9 µM (active); in the experiment with MKL-1, 12.1 µM (active); with MKL-2, 15.2 µM (active). For the same compound, the Potency in the experiment with UISO was 6.05 µM (active); in the experiment on WaGa it was 13.6 µM (active).
For the compound `CS[C@H]1SC[C@@H]2C(=O)N(C)[C@H](C(C)C)C(=O)OC[C@H](NC(=O)c3cnc4ccccc4n3)C(=O)N[C@H](C)C(=O)N(C)[C@@H]1C(=O)N(C)[C@H](C(C)C)C(=O)OC[C@H](NC(=O)c1cnc3ccccc3n1)C(=O)N[C@H](C)C(=O)N2C`, the Potency is 0.0074 µM (active) in the experiment with CRL-7250; 0.0053 µM (active) in the experiment with HEK293; 0.0118 µM (active) in the experiment with HaCat [1]; 0.0296 µM (active) in the experiment with MCC-13; 0.0026 µM (active) with UISO. Besides, in the experiment with WaGa, the Potency result is “inactive”.
`CN(CC(=O)N(Cc1ccc(C2CCCCC2)cc1)c1ccc(C(=O)O)c(O)c1)S(=O)(=O)c1c(F)c(F)c(F)c(F)c1F`: the result in the experiment with CRL-7250, in the experiment on HEK293, with NIH3T3 [2] and in the experiment on NIH3T3 [4] was inactive. In addition, in the experiment with HaCat [1], the max response was -3.31%. Besides, the Potency entry in the experiment with HEK293T, with MCC-26 and in the experiment on UISO was “inactive” throughout. Further, the Potency with MKL-1 is 8.33 µM (active); with WaGa, 6.62 µM (active).
`CC(C(C)N1CC(=O)NC(=O)C1)N1CC(=O)NC(=O)C1` (stereo not given): in the experiment on CRL-7250, the compound was called inactive. In addition, in the experiment with HEK293, the Potency is 1.66 µM (active). Besides, in the experiment on KB-3-1, the max response is -3.89%. Also, the Potency entry in the experiment on MCC-13, with MCC-26, in the experiment on MKL-1, in the experiment on MKL-2, in the experiment with UISO and in the experiment with WaGa was “inactive” each time.
For the compound `CC(=O)O[C@@]12CO[C@H]1C[C@H](O)[C@@]1(C)C(=O)[C@H](O)C3=C(C)[C@@H](OC(=O)C(O)[C@@H](NC(=O)OC(C)(C)C)c4ccccc4)C[C@@](O)([C@@H](OC(=O)c4ccccc4)[C@@H]21)C3(C)C` (stereo not given in full), the max response in the experiment with CRL-7250 was -64.7%; with HEK293 it was -90.2%; with NIH3T3 [2] it was -88.1%. Also, in the experiment on KB-3-1, the Potency was 0.0526 µM (active). Also, the Potency entry in the experiment with MKL-1, in the experiment with MKL-2, with UISO and in the experiment with WaGa was “inactive” each time.
In the case of `Cc1cnc(Nc2ccc(N3CCN(C)CC3)cc2)nc1Nc1cccc(S(=O)(=O)NC(C)(C)C)c1`, the Potency in the experiment with CRL-7250 was 1.48 µM (active); in the experiment on HEK293 it was 4.69 µM (active); with HaCat [1], 0.296 µM (active); in the experiment on NIH3T3 [2], 4.18 µM (active); in the experiment with MCC-13 it was 16.6 µM (active); in the experiment on MCC-26, 8.33 µM (active). Further, the Potency in the experiment with MKL-1 was 10.5 µM (active); with MKL-2 it was 10.5 µM (active); in the experiment with WaGa it was 11.8 µM (active).
In the case of `COc1cc2ncnc(Nc3cccc(Br)c3)c2cc1OC`, the max response is -23.5% with CRL-7250, -29.7% in the experiment on HEK293 and -22% with NIH3T3 [2]. Further, the result in the experiment on KB-3-1 was inactive. Further, the Potency result with MKL-1 and in the experiment on WaGa was “inactive” throughout.
